{
  "source": "paper PMC12864922",
  "about": "“TDP-43 directly inhibits mRNA accumulation in neurites through modulation of mRNA stability”",
  "binders": {"B1": {"name": "ENSMUSG00000029636.67|Wasf3|73:79;237:241 (ssRNA)", "RNA": "GGGAGUUCUACAGUCCGACGAUCGCUUCGAUAUCCGCAUGCUACCAUCCUGAUUUGGUGGGCUUGCCACGUAUCUGCGCAGCUGCCCCACGUCAGCUCUCUGCAAGAUCACUGGCACACACACUCAGUGAUGUCUUCCAACCAGUGGGUGAUACGUUUUCCUGUUUCUUCCCUUUGCAAAUUGAAUUCCAGGUAGAUAUGGUUGUAGAGGGGAAAGUUUAACAAAUCAGAAUGAAAUGUUUGUCUGUUUGCACACUGGGCCUGGUGGCCUCCAAGGAAAACACAACGAUCGUUUGCUUUCUCUCUCUUGCGGUCGCACUAGUGUGGAAUUCUCGGGUGUCAAGG"}, "B2": {"name": "ENSMUSG00000061578.1419|Ksr2|3:7;229:233 (ssRNA)", "RNA": "GGGAGUUCUACAGUCCGACGAUCGCUUCGAUAUCCGCAUGCUAAUCAUACAUCUUGAUUCUCCAUUUUCCUUCUGGACCACAUGUCUCUUCCUUUUCCUUUUUAGAUCUGUCUUGCUCUCUGUCUCUCUCACUCAUUGCCAACAUGUUGCUGGGAAAGAAUAUUUGAUUUAGAUGCCAAUCAGGAAGGCAAGUAGGAUGGAUGGAUGAGUGAGUGGAUAGGUAGGUAUAUAAAUGGAUGGAUGGGUGAUGGAUGGGUAAAUGAAUGGAUAGCAUACUGAAUGAAUGGAUGAUGGAUGAAUGGACUCUUGCGGUCGCACUAGUGUGGAAUUCUCGGGUGUCAAGG"}, "B3": {"name": "ENSMUSG00000029636.440|Wasf3 (ssRNA)", "RNA": "GGGAGUUCUACAGUCCGACGAUCGCUUCGAUAUCCGCAUGCUAUAGGUGGUGGAUGGUUGAGUGGGUGGAUUCAUGAUGGAUGGAUGGAUGGAUGGAUGGAUGGAUGGAUGGAUGAGUGGAUGGAUAAUAGGUUGAUGGGUGGAUAGGUAGAUGAGUGAAUAGAUAGAUAUAGAUCAGUGGGAGGAUUGGAAAGUAGGUGAAUGAAUGGAUGGCAGAUAGAUGGAUCAAUUACAGAUGGAUGGAUGCAUGGAAUAGAUAGGUGGAUGGGUGGUGGCUAGAAGGUGCCUGAGUCUGCACAUCACCUCUUGCGGUCGCACUAGUGUGGAAUUCUCGGGUGUCAAGG"}, "B4": {"name": "ENSMUSG00000029636.449|Wasf3 (ssRNA)", "RNA": "GGGAGUUCUACAGUCCGACGAUCGCUUCGAUAUCCGCAUGCUAUGGAUGGAUGGAUGGAUGAGUGGAUGGAUAAUAGGUUGAUGGGUGGAUAGGUAGAUGAGUGAAUAGAUAGAUAUAGAUCAGUGGGAGGAUUGGAAAGUAGGUGAAUGAAUGGAUGGCAGAUAGAUGGAUCAAUUACAGAUGGAUGGAUGCAUGGAAUAGAUAGGUGGAUGGGUGGUGGCUAGAAGGUGCCUGAGUCUGCACAUCACUGCACUGAGAAGGCAAAUGAGUACAUUAUACUAUUAGCACCAAACCCCAAGCUUCUCUUGCGGUCGCACUAGUGUGGAAUUCUCGGGUGUCAAGG"}, "B5": {"name": "ENSMUSG00000029636.444|Wasf3 (ssRNA)", "RNA": "GGGAGUUCUACAGUCCGACGAUCGCUUCGAUAUCCGCAUGCUAGGAUUCAUGAUGGAUGGAUGGAUGGAUGGAUGGAUGGAUGGAUGGAUGAGUGGAUGGAUAAUAGGUUGAUGGGUGGAUAGGUAGAUGAGUGAAUAGAUAGAUAUAGAUCAGUGGGAGGAUUGGAAAGUAGGUGAAUGAAUGGAUGGCAGAUAGAUGGAUCAAUUACAGAUGGAUGGAUGCAUGGAAUAGAUAGGUGGAUGGGUGGUGGCUAGAAGGUGCCUGAGUCUGCACAUCACUGCACUGAGAAGGCAAAUGAGUACCUCUUGCGGUCGCACUAGUGUGGAAUUCUCGGGUGUCAAGG"}, "B6": {"name": "ENSMUSG00000029636.443|Wasf3 (ssRNA)", "RNA": "GGGAGUUCUACAGUCCGACGAUCGCUUCGAUAUCCGCAUGCUAGUGGGUGGAUUCAUGAUGGAUGGAUGGAUGGAUGGAUGGAUGGAUGGAUGGAUGAGUGGAUGGAUAAUAGGUUGAUGGGUGGAUAGGUAGAUGAGUGAAUAGAUAGAUAUAGAUCAGUGGGAGGAUUGGAAAGUAGGUGAAUGAAUGGAUGGCAGAUAGAUGGAUCAAUUACAGAUGGAUGGAUGCAUGGAAUAGAUAGGUGGAUGGGUGGUGGCUAGAAGGUGCCUGAGUCUGCACAUCACUGCACUGAGAAGGCAAAUCUCUUGCGGUCGCACUAGUGUGGAAUUCUCGGGUGUCAAGG"}, "B7": {"name": "ENSMUSG00000029636.442|Wasf3 (ssRNA)", "RNA": "GGGAGUUCUACAGUCCGACGAUCGCUUCGAUAUCCGCAUGCUAGGUUGAGUGGGUGGAUUCAUGAUGGAUGGAUGGAUGGAUGGAUGGAUGGAUGGAUGGAUGAGUGGAUGGAUAAUAGGUUGAUGGGUGGAUAGGUAGAUGAGUGAAUAGAUAGAUAUAGAUCAGUGGGAGGAUUGGAAAGUAGGUGAAUGAAUGGAUGGCAGAUAGAUGGAUCAAUUACAGAUGGAUGGAUGCAUGGAAUAGAUAGGUGGAUGGGUGGUGGCUAGAAGGUGCCUGAGUCUGCACAUCACUGCACUGAGAAGCUCUUGCGGUCGCACUAGUGUGGAAUUCUCGGGUGUCAAGG"}, "B8": {"name": "ENSMUSG00000029636.441|Wasf3 (ssRNA)", "RNA": "GGGAGUUCUACAGUCCGACGAUCGCUUCGAUAUCCGCAUGCUAGUGGAUGGUUGAGUGGGUGGAUUCAUGAUGGAUGGAUGGAUGGAUGGAUGGAUGGAUGGAUGGAUGAGUGGAUGGAUAAUAGGUUGAUGGGUGGAUAGGUAGAUGAGUGAAUAGAUAGAUAUAGAUCAGUGGGAGGAUUGGAAAGUAGGUGAAUGAAUGGAUGGCAGAUAGAUGGAUCAAUUACAGAUGGAUGGAUGCAUGGAAUAGAUAGGUGGAUGGGUGGUGGCUAGAAGGUGCCUGAGUCUGCACAUCACUGCACUCUCUUGCGGUCGCACUAGUGUGGAAUUCUCGGGUGUCAAGG"}, "B9": {"name": "ENSMUSG00000029636.446|Wasf3 (ssRNA)", "RNA": "GGGAGUUCUACAGUCCGACGAUCGCUUCGAUAUCCGCAUGCUAGAUGGAUGGAUGGAUGGAUGGAUGGAUGGAUGGAUGAGUGGAUGGAUAAUAGGUUGAUGGGUGGAUAGGUAGAUGAGUGAAUAGAUAGAUAUAGAUCAGUGGGAGGAUUGGAAAGUAGGUGAAUGAAUGGAUGGCAGAUAGAUGGAUCAAUUACAGAUGGAUGGAUGCAUGGAAUAGAUAGGUGGAUGGGUGGUGGCUAGAAGGUGCCUGAGUCUGCACAUCACUGCACUGAGAAGGCAAAUGAGUACAUUAUACUAUUACUCUUGCGGUCGCACUAGUGUGGAAUUCUCGGGUGUCAAGG"}, "B10": {"name": "ENSMUSG00000029636.451|Wasf3 (ssRNA)", "RNA": "GGGAGUUCUACAGUCCGACGAUCGCUUCGAUAUCCGCAUGCUAUGGAUGAGUGGAUGGAUAAUAGGUUGAUGGGUGGAUAGGUAGAUGAGUGAAUAGAUAGAUAUAGAUCAGUGGGAGGAUUGGAAAGUAGGUGAAUGAAUGGAUGGCAGAUAGAUGGAUCAAUUACAGAUGGAUGGAUGCAUGGAAUAGAUAGGUGGAUGGGUGGUGGCUAGAAGGUGCCUGAGUCUGCACAUCACUGCACUGAGAAGGCAAAUGAGUACAUUAUACUAUUAGCACCAAACCCCAAGCUUCAGUAUUUAGAUCUCUUGCGGUCGCACUAGUGUGGAAUUCUCGGGUGUCAAGG"}, "B11": {"name": "ENSMUSG00000029636.445|Wasf3 (ssRNA)", "RNA": "GGGAGUUCUACAGUCCGACGAUCGCUUCGAUAUCCGCAUGCUAAUGAUGGAUGGAUGGAUGGAUGGAUGGAUGGAUGGAUGGAUGAGUGGAUGGAUAAUAGGUUGAUGGGUGGAUAGGUAGAUGAGUGAAUAGAUAGAUAUAGAUCAGUGGGAGGAUUGGAAAGUAGGUGAAUGAAUGGAUGGCAGAUAGAUGGAUCAAUUACAGAUGGAUGGAUGCAUGGAAUAGAUAGGUGGAUGGGUGGUGGCUAGAAGGUGCCUGAGUCUGCACAUCACUGCACUGAGAAGGCAAAUGAGUACAUUAUACUCUUGCGGUCGCACUAGUGUGGAAUUCUCGGGUGUCAAGG"}, "B12": {"name": "ENSMUSG00000029636.450|Wasf3 (ssRNA)", "RNA": "GGGAGUUCUACAGUCCGACGAUCGCUUCGAUAUCCGCAUGCUAGAUGGAUGGAUGAGUGGAUGGAUAAUAGGUUGAUGGGUGGAUAGGUAGAUGAGUGAAUAGAUAGAUAUAGAUCAGUGGGAGGAUUGGAAAGUAGGUGAAUGAAUGGAUGGCAGAUAGAUGGAUCAAUUACAGAUGGAUGGAUGCAUGGAAUAGAUAGGUGGAUGGGUGGUGGCUAGAAGGUGCCUGAGUCUGCACAUCACUGCACUGAGAAGGCAAAUGAGUACAUUAUACUAUUAGCACCAAACCCCAAGCUUCAGUAUCUCUUGCGGUCGCACUAGUGUGGAAUUCUCGGGUGUCAAGG"}, "B13": {"name": "ENSMUSG00000029636.439|Wasf3 (ssRNA)", "RNA": "GGGAGUUCUACAGUCCGACGAUCGCUUCGAUAUCCGCAUGCUAGGAUGAUAGGUGGUGGAUGGUUGAGUGGGUGGAUUCAUGAUGGAUGGAUGGAUGGAUGGAUGGAUGGAUGGAUGGAUGAGUGGAUGGAUAAUAGGUUGAUGGGUGGAUAGGUAGAUGAGUGAAUAGAUAGAUAUAGAUCAGUGGGAGGAUUGGAAAGUAGGUGAAUGAAUGGAUGGCAGAUAGAUGGAUCAAUUACAGAUGGAUGGAUGCAUGGAAUAGAUAGGUGGAUGGGUGGUGGCUAGAAGGUGCCUGAGUCUGCACUCUUGCGGUCGCACUAGUGUGGAAUUCUCGGGUGUCAAGG"}, "B14": {"name": "ENSMUSG00000029636.438|Wasf3 (ssRNA)", "RNA": "GGGAGUUCUACAGUCCGACGAUCGCUUCGAUAUCCGCAUGCUAGUGAAUGGAUGAUAGGUGGUGGAUGGUUGAGUGGGUGGAUUCAUGAUGGAUGGAUGGAUGGAUGGAUGGAUGGAUGGAUGGAUGAGUGGAUGGAUAAUAGGUUGAUGGGUGGAUAGGUAGAUGAGUGAAUAGAUAGAUAUAGAUCAGUGGGAGGAUUGGAAAGUAGGUGAAUGAAUGGAUGGCAGAUAGAUGGAUCAAUUACAGAUGGAUGGAUGCAUGGAAUAGAUAGGUGGAUGGGUGGUGGCUAGAAGGUGCCUGAGCUCUUGCGGUCGCACUAGUGUGGAAUUCUCGGGUGUCAAGG"}},
  "note": "The full ranking holds about 9,900 sequences; the median of “r (bound/input frequency ratio)” is about 0.7, and the highest 2% start at about 6.5. Only a selection was taken, and the highest values are over-represented in it overall.",
  "data": [
    {"target": "TDP-43 (Homo sapiens, UniProt Q13148 1-414)", "sequence (Q13148 whole entry)": "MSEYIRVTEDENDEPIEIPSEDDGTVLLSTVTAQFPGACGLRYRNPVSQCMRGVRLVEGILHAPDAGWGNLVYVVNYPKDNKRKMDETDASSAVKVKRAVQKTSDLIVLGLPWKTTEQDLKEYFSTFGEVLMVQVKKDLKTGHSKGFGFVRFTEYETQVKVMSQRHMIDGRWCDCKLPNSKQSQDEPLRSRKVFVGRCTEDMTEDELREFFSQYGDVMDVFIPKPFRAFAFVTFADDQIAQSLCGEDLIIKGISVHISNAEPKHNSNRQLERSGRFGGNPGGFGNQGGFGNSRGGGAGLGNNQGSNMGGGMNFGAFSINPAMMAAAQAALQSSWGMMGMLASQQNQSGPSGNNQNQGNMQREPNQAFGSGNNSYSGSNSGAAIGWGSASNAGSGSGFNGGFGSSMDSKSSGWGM", "assay": "RNA Bind-n-Seq with designed 260-mer pool; 25 mM Tris-HCl, 150 mM KCl, 3 mM MgCl2, BSA (printed 500 mg/mL), 20 units/mL SUPERase IN; pH not stated; 500 nM RNA pool, 1 h, 4 C; TDP-43 5, 50, 500 nM; high values mean tight binding", "settings": "protein: recombinant; tags: SBP (GST cleaved off with PreScission; pGEX-GST-SBP)", "summary_of_the_method": "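Streptavidin beads captured recombinant SBP-tagged TDP-43 at 5, 50 or 500 nM, and the beads were incubated for 1 h at 4 °C with 500 nM of an in vitro-transcribed pool of 260-nt 3′ UTR oligos in 25 mM Tris-HCl, 150 mM KCl, 3 mM MgCl2, BSA and SUPERase IN. After washing, bound RNA was eluted with biotin, reverse transcribed, PCR-amplified and sequenced. Binding is reported as R, the mapped-read-normalized abundance of each oligo in the bound sample divided by its abundance in the input. Two independent protein batches served as duplicates.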", "values": [
      {"binder": "B1", "binding signal": "1.65 R (bound/input frequency ratio)"},
      {"binder": "B2", "binding signal": "2.26 R (bound/input frequency ratio)"},
      {"binder": "B3", "binding signal": "7.49 R (bound/input frequency ratio)"},
      {"binder": "B4", "binding signal": "6.51 R (bound/input frequency ratio)"},
      {"binder": "B5", "binding signal": "4.6 R (bound/input frequency ratio)"},
      {"binder": "B6", "binding signal": "5.07 R (bound/input frequency ratio)"},
      {"binder": "B7", "binding signal": "5.86 R (bound/input frequency ratio)"},
      {"binder": "B8", "binding signal": "7.11 R (bound/input frequency ratio)"},
      {"binder": "B9", "binding signal": "4.56 R (bound/input frequency ratio)"},
      {"binder": "B10", "binding signal": "4.65 R (bound/input frequency ratio)"},
      {"binder": "B11", "binding signal": "5.13 R (bound/input frequency ratio)"},
      {"binder": "B12", "binding signal": "6.13 R (bound/input frequency ratio)"},
      {"binder": "B13", "binding signal": "5.9 R (bound/input frequency ratio)"},
      {"binder": "B14", "binding signal": "8.37 R (bound/input frequency ratio)"}
    ]}
  ]
}
